# High-throughput results as filed in PubChem BioAssay.
# The list is not random: actives were taken first. Their share in the collection is about 2.4%.
# MEKK2mut PB1 HTS – MEK5 binding signal on mutant MEKK2 PB1, primary screen, biochemical, multiplex bead flow cytometry, Alexa488-MEK5. Alexa488-MEK5 binding to MEKK2 mutant. percent response, % at 10 µM. 0.35% of 290,000 active. AID 1530, 2009; in the data active = percent response above about 24%, passing the limit was not always enough
# MEKK3 PB1 HTS – modulators of MEKK3-MEK5 PB1 binding, primary screen, biochemical, wildtype MEKK3, multiplex bead flow cytometry, Alexa488-MEK5; 1.4% of 290,000 active; Mitogen-activated protein kinase kinase kinase 3 (Homo sapiens), Q99759; bead-based flow cytometry, Alexa488-MEK5 binding to MEKK3; actives lie on both sides; 0 = blocked by unlabeled MEK5, 100 = vehicle; binding response (% of control), % at 10 µM; AID 1529, 2009;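 active = binding response more than 3 SD above or below the average of its plate-row segment, actives on both sides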;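 also: Alexa488 bead fluorescence after subtracting the streptavidin-only scavenger bead signal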
# Target sequence (Q99759 whole entry, looked up): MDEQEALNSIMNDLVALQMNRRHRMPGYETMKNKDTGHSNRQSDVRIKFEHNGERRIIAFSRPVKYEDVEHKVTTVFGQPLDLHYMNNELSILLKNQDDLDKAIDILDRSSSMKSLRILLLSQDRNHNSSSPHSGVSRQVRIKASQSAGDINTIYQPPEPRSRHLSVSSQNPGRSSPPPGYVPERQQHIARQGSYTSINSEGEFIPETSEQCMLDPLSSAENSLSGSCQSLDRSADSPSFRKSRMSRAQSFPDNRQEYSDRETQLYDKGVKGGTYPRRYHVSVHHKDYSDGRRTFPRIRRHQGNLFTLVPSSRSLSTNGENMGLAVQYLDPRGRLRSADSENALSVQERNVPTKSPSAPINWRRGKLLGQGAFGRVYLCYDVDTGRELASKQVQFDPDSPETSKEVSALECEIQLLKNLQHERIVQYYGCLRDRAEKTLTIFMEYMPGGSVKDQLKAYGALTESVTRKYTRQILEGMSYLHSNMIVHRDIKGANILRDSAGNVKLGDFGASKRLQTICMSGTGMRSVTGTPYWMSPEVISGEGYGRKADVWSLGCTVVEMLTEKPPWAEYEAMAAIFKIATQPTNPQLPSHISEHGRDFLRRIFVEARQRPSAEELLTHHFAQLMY
# Pf gamet viab – late stage P. falciparum gametocyte viability inhibitors, primary screen, ATP luminescence, HTS; inhibition, % at 10.9 µM; 0.065% of 150,000 active; P. falciparum stage V gametocytes, 24 h;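 active = inhibition above the mean plus 3 SD of compounds within the control limits, set per campaign, cut at about 38% in these data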;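 also: 0% = DMSO wells and 100% = medium only without gametocytes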
# Arbovirus anti – antivirals against arbovirus infection, primary screen, cell-based, full library, 10K replicate subset; AID 1251, 2008; arbovirus infection cell-based antiviral screen; inhibition, % at 10 µM; 0.37% of 200,000 active; in the data active = inhibition above about 30%
# MEKK2 WT-MEK5 – modulators of MEK5 binding to wildtype MEKK2, primary screen, biochemical, multiplex bead flow cytometry, Alexa488-MEK5 | AID 1531, 2009 | Alexa488-MEK5 binding to MEKK2 WT; actives lie on both sides | 1.1% of 290,000 active | binding response (% of control), % at 10 µM | Mitogen-activated protein kinase kinase kinase 2 (Homo sapiens), Q9Y2U5; in the data active = binding response below about 67% or above about 130%
# MEKK2wt confirm – modulators of MEK5 binding to wildtype MEKK2, confirmation, biochemical, single concentration, multiplex bead flow cytometry; 2.4% of 5,900 active; AID 1892, 2009; shares compounds with MEKK3 PB1 HTS; Alexa488-MEK5 binding to MEKK2 WT; actives lie on both sides; binding response (% of control), % at 10 µM; in the data active = binding response below about 16% or above about 210%; inactive = in between
# MEKK2mut confirm – mutant MEKK2 PB1-MEK5 binding signal retest – biochemical, single concentration, multiplex bead flow cytometry, confirmation | shares compounds with MEKK3 PB1 HTS | Alexa488-MEK5 binding to MEKK2 mutant | percent response, % at 10 µM | 2% of 5,900 active | AID 1893, 2009; in the data active = percent response mostly above about 71%, no sharp cut-off; inactive = mostly below about 38%;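 also: higher means compound restores mutant binding toward wildtype level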
# MEKK3 confirm – MEKK3 wild-type PB1 binding to MEK5, inhibitors, confirmation, biochemical, bead multiplex flow cytometry, single concentration, wildtype. AID 1894, 2009. Alexa488-MEK5 binding to MEKK3; active compounds read low. shares compounds with MEKK3 PB1 HTS. binding response (% of control), % at 10 µM. 1.8% of 5,900 active;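 active = binding response below 72% of control, or above a set upper limit, though filed actives all read lower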;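 also: 100% = DMSO only wells and 0% = binding blocked by excess unlabeled MEK5; lower values mean stronger disruption of MEK5 binding to MEKK3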
# The depositor's hits bear a star; · = no result given; [ ] = dose if it differs, or a comment.
SMILES,MEKK2mut PB1 HTS,MEKK3 PB1 HTS,Pf gamet viab,Arbovirus anti,MEKK2 WT-MEK5,MEKK2wt confirm,MEKK2mut confirm,MEKK3 confirm
Cc1ccc(S(=O)(=O)NN)c(C)c1N1CCCC1=O,-21,44*[inhibitor],-6,·,58,100,-11,99
O=C(N/N=C/c1c(O)n(-c2ccc(Cl)cn2)c(=O)c2ccccc12)c1ccncc1,0,135*,-31,27,107,100,1,104
COc1ccc(C2/C=C\CN(S(=O)(=O)c3ccc(C)cc3)CC(=O)N2Cc2ccc(F)cc2)cc1 (centres undefined),2,129*,12,·,158*,102,1,100
O=C(CN1CCCc2ccccc21)N/N=C/c1ccccc1O,2,128*,-19,-16,101,100,0,102
C=CCn1c(SCC(=O)c2c(N)n(C)c(=O)n(C)c2=O)nnc1-c1ccncc1,-3,105,·,-2,101,·,·,·
O=C(COC(=O)c1ccccc1C(=O)c1ccccc1)NCCc1ccc(Cl)cc1Cl,-2,130*,-6,13,96,102,-3,101
CCc1ccc(CNC(=O)C2CCN(S(=O)(=O)N3CCCC3)CC2)cc1,-1,100,·,·,102,·,·,·
CC1(C)c2[nH]c3ccccc3c2C[C@@H]2C(=O)N(Cc3ccco3)C(=O)N21,-6,98,·,·,95,·,·,·
C[n+]1nc(Nc2cccc3ccccc23)sc1-c1ccc(C(=O)O)cc1,-1,103,·,·,101,·,·,·
COCc1ccc(CN2CCC(C(=O)Nc3cccc(-c4cccc(Cl)c4)c3)CC2)o1,25*,108,·,·,177*,180,39,111
CC1=CC(C)(C)n2c(O)c(N=NC(N)=S)c3c(C)ccc1c32,14,101,-11,-2,107,·,·,·
CCN(CC)S(=O)(=O)c1ccc2c(c1)nc(CCC(=O)Nc1ccc(N3CCOCC3)cc1)n2C,-1,102,14,14,96,·,·,·
O=[N+]([O-])c1ccc(CSc2nc3ccccc3o2)cc1,-5,94,15,5,91,·,·,·
Nc1cc(=O)[nH]c(SCc2nnnn2-c2ccc(Cl)cc2)n1,17,102,-5,-5,126,·,·,·
COc1ccc2c(-c3ccccc3)cc(SCC(N)=O)nc2c1,115*,105,5,·,9.0*[inhibitor],101,-1,99
Nc1nc(-c2cccc(NS(=O)(=O)c3ccccc3)c2)cs1,-12,82*[inhibitor],·,12,85,96,-7,99
c1ccc(CSc2nc3ncncc3[nH]2)cc1,-2,99,-12,·,102,·,·,·
